Assay results published in PubChem BioAssay (Tox21).
Values joined by “and” are separate entries in the source; they are usually repeats but may differ in a detail not shown here. Equal entries are not always repeated. Inconclusive results are not listed. Active and inactive are the calls of the source. Calls come from the whole dose curve; as a rule, active = well fitted curve in the direction sought with a large enough effect in the repeat runs; inconclusive = weak or mixed curves; inactive = no such curve, though single readings can be large; an effect the other way counts as inactive or inconclusive.

What was measured:
[1] = Caspase-3/7 induction in HepG2 cells by small molecules, qHTS assay (AID 1346978); note: nearly all actives have a fitted effect of over 15% in size
In short: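 Wild-type HepG2 cells, 2,000/well, settled 5 hr at 37 C and 5% CO2, then compound-treated for 17 hr; caspase-3/7 activity read by luminescent Caspase-Glo 3/7 after 30 min at room temperature.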

[2] = Caspase-3/7 induction in CHO-K1 cells by small molecules, qHTS assay (AID 1346980); note: nearly all actives have a fitted effect of over 15% in size; note: potency is the fitted concentration of half-maximal effect
In short: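 Wild-type CHO-K1 cells exposed to compounds for 17hr at 37 C, 5% CO2. Caspase-3/7 activity then measured by Caspase-Glo 3/7 luminescence after 30min at room temperature.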

[3] = molecular target: Nuclear receptor subfamily 1 group I member 2 (Rattus norvegicus) (UniProt Q9R1A7); assay: Rat pregnane X receptor (rPXR) activation by small molecules, qHTS assay (AID 1346983); settings: rPXR luciferase reporter cells, One-Glo luminescence, 24 h; max activation: active compounds read high; note: nearly all actives have a fitted effect of over 20% in size; note: potency is the fitted concentration of half-maximal effect
Nuclear receptor subfamily 1 group I member 2 (Rattus norvegicus), sequence (Q9R1A7 whole entry, looked up): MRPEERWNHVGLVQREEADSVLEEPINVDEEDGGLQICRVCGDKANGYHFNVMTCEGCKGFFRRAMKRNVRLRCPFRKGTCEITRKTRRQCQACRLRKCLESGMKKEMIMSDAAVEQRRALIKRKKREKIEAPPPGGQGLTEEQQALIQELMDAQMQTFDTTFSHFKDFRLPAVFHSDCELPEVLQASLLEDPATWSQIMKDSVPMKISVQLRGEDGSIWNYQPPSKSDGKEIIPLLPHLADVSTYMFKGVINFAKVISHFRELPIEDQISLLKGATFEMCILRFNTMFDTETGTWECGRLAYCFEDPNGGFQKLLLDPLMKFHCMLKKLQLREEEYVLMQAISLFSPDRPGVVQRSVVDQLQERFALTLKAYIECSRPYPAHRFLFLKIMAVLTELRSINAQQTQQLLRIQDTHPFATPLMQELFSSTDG
In short: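 Cell-based rPXR activation assay: rPXR cells, 2,000 per well, rested 5hr at 37 C, then exposed to compounds in DMSO for 24 hr at 37 C. Luciferase activity read by One-Glo luminescence after 30 min at room temperature.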

[4] = molecular target: Nuclear receptor subfamily 1 group I member 2 (Homo sapiens) (UniProt O75469); assay: CYP3A4 induction through human pregnane X receptor (PXR) by small molecules, qHTS assay (AID 1346984); note: nearly all actives have a fitted effect of over 40% in size; note: potency is the fitted concentration of half-maximal effect
Nuclear receptor subfamily 1 group I member 2 (Homo sapiens), sequence (O75469 whole entry, looked up): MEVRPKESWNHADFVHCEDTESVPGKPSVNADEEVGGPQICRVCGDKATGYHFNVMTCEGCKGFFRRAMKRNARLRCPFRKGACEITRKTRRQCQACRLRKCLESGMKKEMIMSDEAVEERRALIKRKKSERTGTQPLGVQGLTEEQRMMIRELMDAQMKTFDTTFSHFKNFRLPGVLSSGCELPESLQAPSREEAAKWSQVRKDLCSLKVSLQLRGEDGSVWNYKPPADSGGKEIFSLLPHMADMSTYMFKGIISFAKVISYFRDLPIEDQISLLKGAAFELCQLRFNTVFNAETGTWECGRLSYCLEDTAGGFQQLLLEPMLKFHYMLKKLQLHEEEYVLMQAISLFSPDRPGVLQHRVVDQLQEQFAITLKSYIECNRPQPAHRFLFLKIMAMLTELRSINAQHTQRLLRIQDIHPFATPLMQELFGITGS
In short: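 DPX-2 HepG2 cells carrying a PXR response element and CYP3A4-promoter luciferase construct, treated with compounds 24 hr at 37C. Then P450-Glo CYP3A4 Luciferin-IPA substrate (3uM final) for 3 hr at 37C, One-Glo added, luminescence read.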

[5] = molecular target: Nuclear receptor subfamily 1 group I member 2 (Homo sapiens) (UniProt O75469); assay: Human pregnane X receptor (PXR) activation by small molecules, qHTS assay (AID 1346985); note: nearly all actives have a fitted effect of over 40% in size; note: potency is the fitted concentration of half-maximal effect
In short: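 DPX-2 cells (HepG2 co-transfected with a PXR response element and a CYP3A4-promoter luciferase construct) were seeded at 2,000 per well, rested 5 hr at 37C, then exposed to DMSO-dissolved compounds for 24 hr. Activation was read as luciferase luminescence.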

[6] = molecular target: Cytochrome P450 2D6 (Homo sapiens) (UniProt P10635); assay: Cytochrome P450 Family 2 Subfamily D Member 6 (CYP2D6) small molecule antagonists: luciferase reporter qHTS assay (AID 1671196); note: nearly all actives have a fitted effect of over 50% in size; note: potency is the fitted concentration of half-maximal effect
Cytochrome P450 2D6 (Homo sapiens), sequence (P10635 whole entry, looked up): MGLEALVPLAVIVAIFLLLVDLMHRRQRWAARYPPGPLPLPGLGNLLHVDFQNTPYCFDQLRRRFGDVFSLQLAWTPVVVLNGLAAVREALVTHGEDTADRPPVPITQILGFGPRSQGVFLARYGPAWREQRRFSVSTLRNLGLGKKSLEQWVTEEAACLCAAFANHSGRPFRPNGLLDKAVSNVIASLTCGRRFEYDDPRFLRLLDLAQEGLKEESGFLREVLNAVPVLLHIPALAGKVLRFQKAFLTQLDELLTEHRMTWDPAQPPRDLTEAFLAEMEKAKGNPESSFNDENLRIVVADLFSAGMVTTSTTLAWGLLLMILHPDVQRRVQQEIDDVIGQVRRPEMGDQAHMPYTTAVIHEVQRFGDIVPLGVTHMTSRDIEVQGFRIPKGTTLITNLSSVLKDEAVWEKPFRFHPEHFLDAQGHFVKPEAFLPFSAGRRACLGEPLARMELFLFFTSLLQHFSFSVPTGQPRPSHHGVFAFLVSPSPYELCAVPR
In short: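 Cell-free P450-Glo system: CYP2D6 with proluciferin substrate was pre-incubated with compound for 10 min, then reacted with NADPH regeneration for 1 h at room temperature. Luciferin product was detected after 20 min, and data were reported as relative luminescence units.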

[7] = molecular target: Nuclear receptor subfamily 1 group I member 2 (Homo sapiens) (UniProt O75469); assay: Human pregnane X receptor (PXR) small molecule agonists, qHTS assay (AID 1346982); note: nearly all actives have a fitted effect of over 35% in size; note: potency is the fitted concentration of half-maximal effect
In short: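 PXR-Luc HepG2 reporter cells (CYP3A4-driven luciferase) in 5% charcoal-stripped FBS medium, plated 5 h before compound addition, then treated 24 h at 37C. Luciferase read by ONE-Glo luminescence after 30 min at room temperature.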

[8] = molecular target: Cytochrome P450 2C19 (Homo sapiens) (UniProt P33261); assay: Cytochrome P450 Family 2 Subfamily C Member 19 (CYP2C19) small molecule antagonists: luciferase reporter qHTS assay (AID 1671197); note: nearly all actives have a fitted effect of over 65% in size; note: potency is the fitted concentration of half-maximal effect
Cytochrome P450 2C19 (Homo sapiens), sequence (P33261 whole entry, looked up): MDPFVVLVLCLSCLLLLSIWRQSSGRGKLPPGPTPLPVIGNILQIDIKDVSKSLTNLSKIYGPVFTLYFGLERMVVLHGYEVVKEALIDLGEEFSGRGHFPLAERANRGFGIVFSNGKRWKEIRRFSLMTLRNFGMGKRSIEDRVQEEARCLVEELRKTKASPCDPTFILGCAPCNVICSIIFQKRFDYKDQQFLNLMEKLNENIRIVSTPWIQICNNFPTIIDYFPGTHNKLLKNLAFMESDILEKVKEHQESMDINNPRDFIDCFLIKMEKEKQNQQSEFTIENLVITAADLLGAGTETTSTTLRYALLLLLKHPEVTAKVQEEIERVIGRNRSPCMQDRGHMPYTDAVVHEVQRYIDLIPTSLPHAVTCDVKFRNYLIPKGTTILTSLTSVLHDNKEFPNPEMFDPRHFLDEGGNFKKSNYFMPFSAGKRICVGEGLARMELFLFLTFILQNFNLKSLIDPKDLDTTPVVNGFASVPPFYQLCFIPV
In short: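 Quantitative high-throughput screen of the Tox21 library using CYP2C19 with proluciferin substrate. Reaction: NADPH regeneration, 37C, 1 h, after 10 min compound preincubation at room temperature. Readout: luminescence.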

[9] = Caspase-3/7 induction in CHO-K1 cells by small molecules, qHTS cell viability counter screen (AID 1346979); note: nearly all actives have a fitted effect of over 35% in size; note: potency is the fitted concentration of half-maximal effect
In short: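 Seeding: 1,500 CHO-K1 cells/well. Rest: 5hr, 37C. Treatment: compounds in DMSO, 16hr. Read: CellTiter-Fluor, 1hr, fluorescence.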

[10] = Caspase-3/7 induction in HepG2 cells by small molecules, qHTS cell viability counter screen (AID 1346981); note: nearly all actives have a fitted effect of over 30% in size; note: potency is the fitted concentration of half-maximal effect
In short: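 Wild-type HepG2 cells, 2,000/well, settled 5 hr at 37 C, 5% CO2 before compound addition. Viability read by CellTiter-Fluor fluorescence, reagent added after 16 hr compound exposure, then 1 hr at 37C, in the same wells as the caspase read.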
% is set by controls: 0 for no effect and ±100 for the full control effect.

CCCOC(C(=O)OC1CCN(C)CC1)(c1ccccc1)c1ccccc1
inactive: Potency [1] | Potency [2]
active: Potency [3] 15.8 µM | Potency [4] 28.2 µM | Potency [5] 14.1 µM | Potency [6] 7.76 µM

CCOc1ccc(N)c([N+](=O)[O-])c1
active: Potency [6] 71 µM | Potency [8] 35.6 µM
inactive: Potency [1] | Potency [2] | Potency [7]

CC(=O)[O][Al][O]C(C)=O
inactive: Potency [9] | Potency [2] | Potency [10] | Potency [7] | max activation [3] -1.35% | Potency [4] | Potency [5] | Potency [6] | Potency [8]

CC(=O)c1ccc2c(c1)N(CCCN1CCC(CCO)CC1)c1ccccc1S2
inactive: Potency [1] | Potency [2] | max activation [3] -2.34% | Potency [5]

CN(C)C(=O)NC1(c2ccccc2)CCN(CC[C@@]2(c3ccc(F)c(F)c3)CN(C(=O)c3ccccc3)CCO2)CC1
active: Potency [7] 8.02 µM | Potency [6] 26.2 µM
inactive: Potency [1] | Potency [2]

CC(=O)[O][Al]
inactive: Potency [9] | Potency [2] | Potency [10]

O=C(Nc1ccccc1)c1ccccc1O
active: Potency [7] 6.86 µM | Potency [6] 35.6 µM | Potency [8] 22.4 µM
inactive: Potency [1] | Potency [2]

CCCCc1nc2cccnc2n1Cc1ccc(-c2ccccc2-c2nnn[nH]2)cc1
inactive: Potency [1] | Potency [2] | Potency [6] | Potency [8]
active: Potency [7] 61.1 µM

C[N+](C)(C)CCOC(=O)CCC(=O)OCC[N+](C)(C)C
inactive: Potency [9] | Potency [2] | Potency [10] | Potency [7] | max activation [3] -0.297% | Potency [4] | Potency [5] | Potency [6]

OC(CN1CCC(Cc2ccc(F)cc2)CC1)c1ccc(Cl)cc1 (stereo unspecified)
active: Potency [6] 0.138 µM
inactive: Potency [1] | Potency [2] | Potency [7] | max activation [3] -1.2% | Potency [5] | Potency [8]

COc1ccc(-c2nc3ccc(C4=NNC(=O)CC4C)cc3[nH]2)cc1 (stereo unspecified)
inactive: Potency [2] | Potency [10] | Potency [4] | Potency [6]
active: Potency [9] 23.7 µM | Potency [7] 13.3 µM | Potency [3] 22.4 µM

CN(C)CCOC(c1ccccc1)c1ccc(Br)cc1 (stereo unspecified)
active: Potency [6] 1.55 µM | Potency [8] 13.8 µM
inactive: Potency [1] | Potency [2] | Potency [7]

COc1ccc(S(=O)(=O)N2C(=O)[C@@](c3ccccc3OC)(N3C[C@H](O)C[C@H]3C(=O)N(C)C)c3cc(Cl)ccc32)c(OC)c1
active: Potency [9] 30.6 µM | Potency [2] 61.1 µM | Potency [10] 30.6 µM | Potency [7] 61.1 µM

Cc1cccc(C)c1OCC(=O)N[C@@H](Cc1ccccc1)[C@@H](O)C[C@H](Cc1ccccc1)NC(=O)[C@H](C(C)C)N1CCCNC1=O
inactive: Potency [2]
active: Potency [9] 26.6 µM | Potency [10] 26.6 µM | Potency [7] 29.8 µM | Potency [3] 11.2 µM | Potency [5] 3.98 µM | Potency [6] 15.5 µM

CCN(CC)CCOC(=O)C(c1ccccc1)C1CCCCC1 (stereo unspecified)
active: Potency [7] 13.3 µM | Potency [5] 25.1 µM | Potency [6] 1.1 µM
inactive: Potency [1] | Potency [2] | max activation [3] 1.58% | Potency [4]

CN(C)CCN(Cc1ccsc1)c1ccccn1
active: Potency [6] 3.89 µM
inactive: Potency [9] | Potency [2] | Potency [10] | Potency [7]

C=CC(=O)OCCOCCOCCOCCOC(=O)C=C
inactive: Potency [7] | Potency [6] | Potency [8]
active: Potency [9] 8.68 µM and 13.6 µM | Potency [2] 9.74 µM and 12.1 µM | Potency [10] 30.8 µM and 27.1 µM

COc1ccc(C(=O)c2ccc(OC)cc2O)c(O)c1
active: Potency [7] 27.5 µM | Potency [8] 0.802 µM
inactive: Potency [1] | Potency [2]

CCOC(=O)NCCOc1ccc(Oc2ccccc2)cc1
active: Potency [7] 21.7 µM | Potency [6] 35.6 µM | Potency [8] 6.33 µM
inactive: Potency [1] | Potency [2]

CN1CCC(=C2c3ccccc3Sc3ccccc32)CC1
inactive: Potency [1] | Potency [2] | Potency [7] | max activation [3] -5.4%
active: Potency [4] 10 µM | Potency [5] 14.1 µM | Potency [6] 3.47 µM | Potency [8] 38.9 µM

C#Cc1cccc(Nc2ncnc3cc(OCCOC)c(OCCOC)cc23)c1
inactive: Potency [1] | Potency [2] | max activation [3] -7.82% | Potency [4] | Potency [6] | Potency [8]
active: Potency [7] 7.5 µM

Cc1oc2c(NC(=O)c3c(Cl)cccc3Cl)cccc2c1C(C)(C)O
inactive: Potency [1] | Potency [2] | Potency [6] | Potency [8]
active: Potency [7] 1.09 µM

C[C@@H]1C[C@H]2O[C@@]3(O[C@@H]2C(C)(C)O)[C@H](O)[C@@]2(C)[C@@H]4CC[C@H]5C(C)(C)[C@@H](O[C@@H]6OC[C@@H](O)[C@H](O)[C@H]6O)CC[C@@]56C[C@@]46CC[C@]2(C)[C@@H]13
inactive: Potency [1] | Potency [2] | Potency [10] | Potency [8]

CC(=O)c1ccc2c(c1)N(CCCN(C)C)c1ccccc1S2
active: Potency [6] 1.95 µM
inactive: Potency [1] | Potency [2] | Potency [7] | max activation [3] -2.15% | Potency [4] | Potency [5]

Cc1cccc(Nc2ccccc2)c1
inactive: Potency [9] | Potency [2] | Potency [10]

COc1cc2nc(N3CCN(C(=O)C4COc5ccccc5O4)CC3)nc(N)c2cc1OC (stereo unspecified)
inactive: Potency [1] | Potency [2] | max activation [3] -0.947% | Potency [6] | Potency [8]

O=C(O)c1ccc(S(=O)(=O)O)cc1C(=O)O
inactive: Potency [1] | Potency [2] | Potency [7] | Potency [6]

CCCCC
inactive: Potency [1] | Potency [2] | max activation [3] -1.52% | Potency [4] | Potency [5] | Potency [6]
active: Potency [7] 53.6 µM
